# Results: PubChem BioAssay
# “And” between values parts separate entries of the source, which are not always exact repeats. Equal entries are not always repeated. More than one record can exist for a structure, and the calls need not agree. The source made the active and inactive calls. Unless noted, no stated cut-off is given here; in the data, active means inhibition above about 80%; inactive means the rest.
# Tests used:
# [1] = biological target: NAD(+) hydrolase SARM1 (Homo sapiens) (UniProt Q6SZW1); experiment: blocking NAD cleavage by SARM1 SAM-TIR – cell lysate, NAD-Glo luminescence (AID 1508614;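 active means compound whose remaining NAD level is above about 45 nM, limit read from the data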); settings: SAM-TIR HEK293T lysate NADase, at 1 µM, stronger effect = higher value
# [2] = biological target: Mitogen-activated protein kinase 7 (Homo sapiens) (UniProt Q13164); experiment: Gal4-ERK5 driven luciferase induction – cell-based, HTS, primary screen (AID 1508626;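 active means luciferase signal above three times the same-plate solvent-only control wells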;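 further: luciferase driven by Gal4-ERK5 fusion binding five Gal4 sites before minimal TATA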); settings: HeLa Gal4-ERK5 transactivation, 18 h, at 5 µM, stronger effect = higher value
# [3] = galactose survival enhancers in mitochondrial complex I cybrids – cell-based, galactose medium, ATP luminescence, primary screen (AID 1645843;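 active means z-score of at least 1.8 in each of two replicates, scored against plate mean and spread of sample wells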;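 further: positive z means more ATP and so rescue of galactose-driven cybrid death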); settings: complex I mutant cybrid cells, 72 h, stronger effect = higher value
# [4] = growth inhibition, single agent or in combination, cell-based, chromothripsis tumors, cisplatin or BGB combos (AID 1671449); settings: LFS_MB_P medulloblastoma cells;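 further: cells exposed for 96 hours; 0% = vehicle DMSO and 100% = killing by high DMSO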
# [5] = growth inhibition, single agent and combos, cell-based, chromothripsis tumors, cisplatin or BGB combos (AID 1671450); settings: HDN33 neuroblastoma cells, stronger effect = higher value;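 further: cells exposed to compound for four days; 0% = vehicle DMSO and 100% = cell killing by high DMSO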
# [6] = growth inhibition, single agents and combos, ICB984, cell-based, cisplatin or BGB combos, synergistic combos for chromothripsis tumors (AID 1671451; call rule not given here;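 further: cells exposed for 96 hours before readout; 0% = vehicle DMSO and 100% = killing by high DMSO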); settings: ICB984 medulloblastoma cells, drug combinations, stronger effect = higher value
# [7] = growth inhibition, single agents and combos, LFS_MB_1R, cell-based, cisplatin or BGB combos, synergistic combos for chromothripsis tumors (AID 1671452); settings: LFS_MB_1R medulloblastoma cells, stronger effect = higher value;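 further: cells exposed for 96 hours before readout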
# [8] = growth inhibition, single agents and combos, HTB85, cell-based, BGB or cisplatin IC20 combos, synergistic combos for chromothripsis tumors (AID 1671453); settings: HTB85 osteosarcoma cells, drug combinations, stronger effect = higher value;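 further: cells exposed for 96 hours before readout; 0% = vehicle DMSO and 100% = high DMSO killing control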
# [9] = growth inhibition, single agents and combos, CRL2098, cell-based, BGB or cisplatin IC20 combos, synergistic combos for chromothripsis tumors (AID 1671454); settings: CRL2098 osteosarcoma cells, drug combinations, stronger effect = higher value;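 further: cells exposed for 96 h before readout; 0% = vehicle DMSO and 100% = killing by high DMSO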
# [10] = growth inhibition, single agents and combos, HD-MB03, cell-based, BGB or cisplatin IC20 combos, synergistic combos for chromothripsis tumors (AID 1671455; in the data active means inhibition above about 83%;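 further: 0% = vehicle DMSO and 100% = high DMSO as cytotoxic control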); settings: HD-MB03 medulloblastoma cells, stronger effect = higher value
# [11] = growth inhibition, single agents and combos, UWB1.289, cell-based, BGB or cisplatin combos, synergistic combos for chromothripsis tumors (AID 1671456); settings: UWB1.289 ovarian carcinoma cells, stronger effect = higher value;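 further: cells exposed to compound for four days; 0% = vehicle DMSO and 100% = killing by high DMSO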
# [12] = growth inhibition, single agents and combos, LFS_MB_2R, cell-based, cisplatin combos, synergistic combos for chromothripsis tumors (AID 1671457); settings: LFS_MB_2R medulloblastoma cells, stronger effect = higher value;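 further: cells exposed to compound for four days before readout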
# [13] = growth inhibition, MDA-MB-436, cell-based, BGB or cisplatin combos, synergistic combos for chromothripsis tumors (AID 1671458; call rule not given here;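 further: cells exposed for 96 hours; 0% = vehicle DMSO and 100% = killing by high DMSO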); settings: MDA-MB-436 breast carcinoma growth inhibition, drug combinations, stronger effect = higher value
# [14] = UWB1.289_BRCA1 ovarian cancer growth, cell-based, BGB or cisplatin combinations (AID 1671459); settings: UWB1.289 BRCA1 ovarian carcinoma, drug combinations, stronger effect = higher value
# [15] = drug combination toxicity in non-malignant astrocytes – cell-based, BGB or cisplatin IC20 combos, cytotoxicity control for chromothriptic childhood tumor combination screen (AID 1671460); settings: Human astrocytes, viability inhibition, drug combinations, at 0.5 µM, stronger effect = higher value;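 further: cells exposed to compounds for 96 hours before viability readout; 0% = vehicle and 100% = killing control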
# [16] = BT084 cell growth, single and combined drugs, ICGC_MB145, cisplatin and BGB IC40 combos (AID 1671461); settings: BT084 medulloblastoma cells, drug combinations, stronger effect = higher value;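 further: cells exposed to drugs for 96 hours; 0% = vehicle DMSO and 100% = high DMSO full killing control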
# [17] = RCMB18 cell growth, single agent and combined, cisplatin and BGB IC40 combos (AID 1671462); settings: RCMB18 medulloblastoma cells, stronger effect = higher value;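 further: cells exposed to compound for four days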
# [18] = CRL1545 cell growth, single agent and combined, cisplatin and BGB IC20 combos (AID 1671464); settings: CRL1545 osteosarcoma cells, stronger effect = higher value;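 further: cells exposed to compound for 96 hours before readout; 0% = vehicle DMSO and 100% = high DMSO killing control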
# [19] = measured here: combination with BGB IC40, at 0.05 µM
# [20] = measured here: with BGB IC20 combination, at 0.5 µM
# [21] = measured here: with cisplatin IC20 combination, at 0.5 µM
# [22] = measured here: combination with cisplatin, at 0.5 µM
# [23] = measured here: combination with cisplatin, at 5 µM
# Mitogen-activated protein kinase 7 (Homo sapiens), sequence (Q13164 whole entry, looked up, the tested form may be a part): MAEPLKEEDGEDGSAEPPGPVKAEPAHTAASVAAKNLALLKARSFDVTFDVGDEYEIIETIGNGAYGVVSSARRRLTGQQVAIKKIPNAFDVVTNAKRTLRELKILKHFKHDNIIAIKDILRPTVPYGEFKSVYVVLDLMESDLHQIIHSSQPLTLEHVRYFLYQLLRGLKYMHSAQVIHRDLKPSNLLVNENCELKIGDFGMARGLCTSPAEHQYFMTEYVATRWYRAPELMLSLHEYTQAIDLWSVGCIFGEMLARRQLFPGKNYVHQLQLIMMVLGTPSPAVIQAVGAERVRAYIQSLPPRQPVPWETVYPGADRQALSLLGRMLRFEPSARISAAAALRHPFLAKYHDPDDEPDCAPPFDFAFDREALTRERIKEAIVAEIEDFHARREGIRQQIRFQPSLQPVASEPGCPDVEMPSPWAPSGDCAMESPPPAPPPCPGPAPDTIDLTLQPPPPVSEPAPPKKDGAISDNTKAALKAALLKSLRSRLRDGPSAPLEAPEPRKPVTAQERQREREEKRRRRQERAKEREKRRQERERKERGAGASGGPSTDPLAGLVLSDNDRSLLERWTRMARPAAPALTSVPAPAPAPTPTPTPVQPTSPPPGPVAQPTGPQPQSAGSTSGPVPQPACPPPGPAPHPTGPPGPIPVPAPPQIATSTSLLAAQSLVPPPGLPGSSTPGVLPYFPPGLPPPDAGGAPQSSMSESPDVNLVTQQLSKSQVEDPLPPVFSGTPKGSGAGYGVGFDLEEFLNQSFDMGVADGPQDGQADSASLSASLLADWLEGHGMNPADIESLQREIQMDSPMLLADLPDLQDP
# NAD(+) hydrolase SARM1 (Homo sapiens), sequence (Q6SZW1 whole entry, looked up, the tested form may be a part): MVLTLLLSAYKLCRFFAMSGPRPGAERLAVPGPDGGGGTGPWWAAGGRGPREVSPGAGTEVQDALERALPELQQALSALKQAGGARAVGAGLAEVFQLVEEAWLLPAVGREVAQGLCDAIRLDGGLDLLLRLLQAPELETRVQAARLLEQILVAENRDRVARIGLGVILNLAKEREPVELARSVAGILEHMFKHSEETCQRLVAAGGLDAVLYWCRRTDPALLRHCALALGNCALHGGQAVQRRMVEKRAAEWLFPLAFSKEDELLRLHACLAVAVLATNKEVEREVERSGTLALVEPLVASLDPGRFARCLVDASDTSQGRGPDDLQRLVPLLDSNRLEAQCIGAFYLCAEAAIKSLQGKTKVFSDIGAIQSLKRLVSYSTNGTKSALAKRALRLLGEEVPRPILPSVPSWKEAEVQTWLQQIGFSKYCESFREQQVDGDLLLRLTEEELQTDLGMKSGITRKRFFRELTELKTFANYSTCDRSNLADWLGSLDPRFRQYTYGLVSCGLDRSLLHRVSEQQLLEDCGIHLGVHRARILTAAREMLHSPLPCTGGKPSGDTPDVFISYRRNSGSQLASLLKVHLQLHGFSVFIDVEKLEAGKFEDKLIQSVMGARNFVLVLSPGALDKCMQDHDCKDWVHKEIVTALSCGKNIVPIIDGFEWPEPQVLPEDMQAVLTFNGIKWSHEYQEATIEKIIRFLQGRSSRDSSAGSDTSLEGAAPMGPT
smiles,measurement,setting,value
CCn1cc(C(=O)O)c(=O)c2cc(F)c(N3CCNCC3)nc21,remaining NAD,[1],10 nM (inactive)
same,luciferase signal,[2],40 AU (inactive)
same,z-score,[3],-0.075 (inactive)
same,inhibition,"[4]; at 0.5 µM, stronger effect = higher value",95.5% (active) and -29.1% (inactive)
same,inhibition,"[4]; measured here: combination with BGB IC20, at 0.005 µM",-19.8% and -22.4%
same,inhibition,"[4]; measured here: combination with BGB IC40, at 0.005 µM",-56.7% and 0.955%
same,inhibition,[4]; [19],-47.1% and -2.69%
same,inhibition,"[4]; measured here: combination with cisplatin, at 0.5 µM, stronger effect = higher value",108% and -48.6%
same,inhibition,"[4]; measured here: combination with cisplatin, at 5 µM, stronger effect = higher value",-38.7% and -12%
same,inhibition,"[5]; BGB combo, at 5 µM",-53.5% and -12.2%
same,inhibition,[5]; at 0.5 µM,-20.8% (inactive) and 3.72% (inactive)
same,inhibition,"[5]; cisplatin combo, at 5 µM",-17.5% and -19.5%
same,inhibition,[5]; [20],-36.2% and -5.94%
same,inhibition,[5]; [21],4.58% and 5.43%
same,inhibition,"[5]; single agent, at 5 µM",-41.7% and 2.78%
same,inhibition,"[6]; BGB IC20 combo, at 0.005 µM",-24.2% and -17.5%
same,inhibition,"[6]; BGB IC40 combo, at 0.005 µM",-20.3% and -26.8%
same,inhibition,"[6]; BGB IC40 combo, at 0.05 µM",-25.4% and -9.4%
same,inhibition,[6]; at 0.5 µM,-21.1% (inactive) and -10.7% (inactive)
same,inhibition,"[6]; cisplatin combo, at 0.05 µM",-31.9% and -9.4%
same,inhibition,"[6]; cisplatin combo, at 0.5 µM",-30.1% and -9.09%
same,inhibition,"[6]; cisplatin combo, at 5 µM",-14.7% and -13.9%
same,inhibition,"[6]; measured here: 5 uM single agent, at 5 µM",-13.9% and -18.7%
same,inhibition,[7]; at 0.5 µM,-40% (inactive) and 2.92% (inactive)
same,inhibition,[7]; [19],-27.4% and 5.91%
same,inhibition,[7]; [22],-80.9% and -14.1%
same,inhibition,[7]; [23],-47.5% and -13.9%
same,inhibition,[8]; at 0.5 µM,-12.7% (inactive) and -3.77% (inactive)
same,inhibition,"[8]; measured here: with BGB IC20, at 0.5 µM",1.15% and -26.8%
same,inhibition,"[8]; measured here: with BGB IC20, at 5 µM",-15.3% and -6.32%
same,inhibition,"[8]; measured here: with cisplatin IC20, at 0.5 µM",-12.7% and 12.5%
same,inhibition,"[8]; measured here: with cisplatin IC20, at 5 µM",-14.2% and -4.27%
same,inhibition,"[8]; single agent, at 5 µM",1.99% and -0.637%
same,inhibition,[9]; at 0.5 µM,-80.2% (inactive) and -23.4% (inactive)
same,inhibition,"[9]; measured here: combination with BGB at IC20, at 0.5 µM",-85.1% and -50.3%
same,inhibition,"[9]; measured here: combination with cisplatin at IC20, at 0.5 µM",-99.8% and 10.9%
same,inhibition,[10]; at 0.5 µM,-13.7% (inactive) and -3.13% (inactive)
same,inhibition,"[10]; measured here: combo with BGB at IC20, at 0.5 µM",-9.56% and -6.49%
same,inhibition,"[10]; measured here: combo with cisplatin at IC20, at 0.5 µM",-20.1% and 4.15%
same,inhibition,[11]; at 0.5 µM,-10.7% (inactive) and 1.4% (inactive)
same,inhibition,"[11]; measured here: inhibition with BGB combination, at 0.05 µM",-29.8% and -21.6%
same,inhibition,"[11]; measured here: inhibition with cisplatin combination, at 0.05 µM",-19.7% and -11.2%
same,inhibition,[12]; at 0.5 µM,-18.7% (inactive) and -16.6% (inactive)
same,inhibition,[12]; [22],-8.22% and -12.2%
same,inhibition,[12]; [23],-10.3% and -8.58%
same,inhibition,[13]; at 0.5 µM,-9.05% (inactive) and -13.8% (inactive)
same,inhibition,"[13]; measured here: BGB combination, at 0.5 µM",-10.2% and -4.34%
same,inhibition,"[13]; measured here: BGB combination, at 5 µM",-20.2% and -12.6%
same,inhibition,"[13]; measured here: cisplatin combination, at 0.5 µM",-12.3% and -35.3%
same,inhibition,"[13]; measured here: cisplatin combination, at 5 µM",-9.88% and -14.8%
same,inhibition,"[14]; BGB combination, concentration series, at 5 µM",-1.06% and 7.56%
same,inhibition,[14]; at 0.5 µM,-12.5% (inactive) and 3.88% (inactive)
same,inhibition,"[14]; cisplatin combination, concentration series, at 5 µM",0.876% and 19.6%
same,inhibition,[15],8.11% (inactive) and 6.08% (inactive)
same,inhibition,[15]; measured here: combo with BGB IC20,13.6% and -6.3%
same,inhibition,[15]; measured here: combo with cisplatin IC20,-5.13% and 23.3%
same,inhibition,[16]; at 0.5 µM,-14.2% (inactive)
same,inhibition,"[16]; cisplatin combination, at 0.5 µM",-20.2% and 4.87%
same,inhibition,"[16]; cisplatin combination, at 5 µM",-328% and -22.3%
same,inhibition,"[16]; measured here: BGB IC40 combination 0.05 uM, at 0.05 µM",-15.2% and 5.81%
same,inhibition,"[16]; single agent, at 5 µM",-15.6% and -14.8%
same,inhibition,[17]; at 0.5 µM,-23.5% (inactive) and -3.9% (inactive)
same,inhibition,"[17]; cisplatin combo, at 5 µM",-47.1% and 18.7%
same,inhibition,"[17]; measured here: BGB IC40 combination, at 0.05 µM",-10.4% and 1.16%
same,inhibition,[17]; [22],-40.4% and 9.59%
same,inhibition,"[17]; single agent, at 5 µM",-15.2% and -21.3%
same,inhibition,[18]; at 0.5 µM,9.99% (inactive) and 6.3% (inactive)
same,inhibition,[18]; [20],-15.9% and 0.601%
same,inhibition,[18]; [21],21.7% and 9.15%
same,inhibition,"[18]; single agent, at 0.05 µM",-9.98% and 9.98%
same,inhibition,"[18]; single agent, at 5 µM",-24.6% and 24.3%
CCN(CC)CCNC(=O)c1cc(S(C)(=O)=O)ccc1OC,remaining NAD,[1],10 nM (inactive)
same,luciferase signal,[2],80 AU (inactive)
same,z-score,[3],0.285 (inactive)
CC(C)NNC(=O)c1ccncc1,remaining NAD,[1],10 nM (inactive)
same,luciferase signal,[2],60 AU (inactive)
same,z-score,[3],0.54 (inactive) and 0.67 (inactive)
